Measured values: the supplement of paper PMC9588786
± gives the standard deviation of the averaged measurements.

Tested on: HT-1080
Test: relative cell viability with RSL3 co-treatment (fraction of control); higher = stronger protection from RSL3-induced ferroptosis (higher viability)
Conditions: 10 µM
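Further: viability read as CCK-8 absorbance at 450 nm in cells co-exposed to the GPX4 inhibitor RSL3, relative to a 0.01% DMSO vehicle control.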

SMILES	relative cell viability
Cc1nc(Nc2n[nH]c3c2CN(C(=O)N[C@H](CN(C)C)c2ccccc2)C3(C)C)c2sccc2n1	0.557 ± 0.032
COc1cc(Nc2ncc(F)c(Nc3ccc4c(n3)N(COP(=O)(O)O)C(=O)C(C)(C)O4)n2)cc(OC)c1OC [Fostamatinib (R788)]	0.6 ± 0.017
CNc1nc(Nc2cn(C(C)(C)C#N)nc2C)ncc1C(F)(F)F	0.757 ± 0.1
COc1cc(N2CCC(N3CCN(C)CC3)CC2)ccc1Nc1ncnc(Nc2ccccc2S(=O)(=O)C(C)C)n1	0.807 ± 0.023
